# Reference: PubChem BioAssay AID463212 (Sanford-Burnham Center for Chemical Genomics, 2010)
# Hit rate of the full screen: of about 330,000 compounds, about 4,400 (1.3%) were called active. This is one part of a sample in which actives are shown more often than they occur.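 Rule for the calls: active = growth inhibition of the mutant yeast at or above 50%; inactive = the rest.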
# Assay: growth inhibition of tim23-1 ts yeast – luminescence, uHTS, primary screen (AID 463212);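 note: temperature-sensitive mutant grown at 25 °C; plate controls were DMSO-treated mutant yeast for no effect and medium wells lacking yeast for full effect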
# Details: S. cerevisiae tim23-1 growth, BacTiter-Glo luminescence, 24 h; at 20 µM; stronger effect = higher value
row,Structure (SMILES),inhibition
1,N#C/C(=C\c1cccnc1)C(=O)Nc1ccc(SC(F)F)cc1,76.7% (active)
2,COc1cccc(-c2nnc(NC(=O)c3ccc(S(=O)(=O)N(CC(C)C)CC(C)C)cc3)o2)c1,11.6% (inactive)
3,Cc1cccc(/C=N/NC(=O)CNc2cccc3ccccc23)n1,17.8% (inactive)
4,CC(=O)Nc1ccc(S(=O)(=O)NC2(C(F)(F)F)C(=O)Nc3c2c(=O)[nH]c(=O)n3Cc2ccccc2)cc1 (stereo not drawn),3.06% (inactive)
5,Nn1c(SCC(=O)NC2CCCc3ccccc32)nnc1C1CC1 (stereo not drawn),2.69% (inactive)
6,Cc1cc(C(=O)COC(=O)C2CC2)c(C)n1-c1ccc(F)cc1,35.7% (inactive)
7,Cc1cc(C)nc(SCc2ccccc2C#N)n1,8% (inactive)
8,Cc1ccc(NS(=O)(=O)c2ccc3c(c2)oc(=O)n3C)c(C)c1,21.8% (inactive)
9,Cc1noc(C)c1-c1ccc2ncnc(NC(C)c3ccco3)c2c1 (stereo not drawn),5.06% (inactive)
10,Cc1ccc(-c2ccc(/C=N/NC(=O)CN3CCOCC3)o2)cc1[N+](=O)[O-],55.9% (active)
11,O=C(c1cnn2ccccc12)N1CCc2ccccc21,5.86% (inactive)
12,Cc1ccc2nc(N3CCN(C(=O)c4ccco4)CC3)sc2c1,26.4% (inactive)
13,CC(C)(C)n1nnnc1C(c1ccccc1F)N1CCN(C(=O)c2ccco2)CC1 (stereo not drawn),19.8% (inactive)
14,COc1ccc(-c2sc3ccccc3c2-c2ccc(OCCN3CCOCC3)cc2)cc1,28% (inactive)
15,COC(=O)c1cc2occc2n1Cc1nc(-c2ccccc2C)oc1C,4.08% (inactive)
16,O=C(CSc1ncn[nH]1)Nc1ccc(Br)cc1Br,-3% (inactive)
17,CCOc1ccc(CN2CCC(n3nccc3NC(=O)C3CC3)CC2)cc1CO,-0.767% (inactive)
18,O=C(Nc1cccc(F)c1)NC1CCCc2ccccc21 (stereo not drawn),19.8% (inactive)
19,COc1cc(OC)cc(-c2cc3nc(C4CCN(C(=O)OC(C)(C)C)CC4)cc(=O)n3[nH]2)c1,7.61% (inactive)
20,COc1ccc(C(=O)NC(=S)NC2CCCCC2)cc1,63.3% (active)
21,CC1=NN(C(=O)c2ccc(Br)cc2)C(O)(c2ccccc2)C1 (stereo not drawn),29.5% (inactive)

row,Structure (SMILES),inhibition
1,C/C(=N/NC(=O)CN1CCN(S(=O)(=O)c2ccc(Br)cc2)CC1)c1ccncc1,4.89% (inactive)
2,O=C(/C=C/Sc1ncn[nH]1)c1ccc(Cl)cc1,74.3% (active)
3,O=C(Cc1ccccc1)N1N=C(c2ccncc2)CC1(O)C(F)(F)F (stereo not drawn),9.71% (inactive)
4,Cc1ccc(Cn2nnc3c(=O)[nH]c(C4CCN(S(=O)(=O)/C=C/c5ccccc5)CC4)nc32)cc1,17.8% (inactive)
5,O=C(/C=C/c1ccc(N2CCOCC2)cc1)c1ccccc1,35.2% (inactive)
6,CC(C)CC(=O)N1CCN(Cc2ccccc2Br)CC1,1.68% (inactive)
7,O=C(NC(=S)NC1CCCCC1)c1ccc(Cl)cc1,67.3% (active)
8,Cc1onc(NC(=O)c2ccc([N+](=O)[O-])o2)c1Br,55.6% (active)
9,CN(C)S(=O)(=O)N1CCN(c2ccc([N+](=O)[O-])cc2)CC1,9.07% (inactive)
10,NS(=O)(=O)c1ccc(CCNS(=O)(=O)c2cccc3cccnc23)cc1,11.4% (inactive)
11,C/C(=N/NC(=O)c1cc(Cl)ccc1O)C12CC3CC(CC(C3)C1)C2,54.5% (active)
12,COc1ccc(NC(=O)Nc2cccc3cccnc23)cc1,58.6% (active)
13,CN(c1ccc(OCC(=O)O)cc1)S(=O)(=O)c1ccc2ccccc2c1,3.8% (inactive)
14,CCSC1=C(C#N)C(=O)n2c1cc1c2CCCC1,58% (active)
15,O=C(O)c1ccc(/C=N/NC(=S)NCc2ccccc2)cc1,-1.86% (inactive)
16,CC(C)(C)c1ccc(C(=O)N2CCN(CCNC(=O)C(=O)Nc3ccc(F)cc3)CC2)cc1,16.2% (inactive)
17,Oc1ccc(/C=N/Nc2ccc(C(F)(F)F)cn2)cc1O,16.3% (inactive)
18,Cc1ccc(OC(=O)c2cncc(Br)c2)c(C)c1,14.1% (inactive)
19,COC(=O)NNC1=CC(=O)CC(C)(C)C1,-3.94% (inactive)
20,Fc1ccccc1-c1cc2cc3c(cc2cn1)OCO3,54.8% (active)
21,COc1ccc(-c2onc(C)c2-c2ccc3c(c2)OCCO3)c(O)c1,28.1% (inactive)

row,Structure (SMILES),inhibition
1,Cc1cc(C(=O)COc2ccccc2Cl)c(C)n1C1CC1,38.7% (inactive)
2,CCOc1cccc(NC(=O)Cn2nc(-c3ccc4c(c3)OCCO4)ccc2=O)c1,-11.4% (inactive)
3,COC(=O)c1cccc(N(C(=O)CNC(=O)c2cccs2)C(C(=O)NCC2CCCO2)c2ccc(OC)c(OC)c2)c1 (stereo not drawn),0.773% (inactive)
4,CCC(=O)N1CCN(c2ccccc2NC(=O)COc2cccc(C)c2C)CC1,13.7% (inactive)
5,CCc1[nH]nc(C(=O)N2CCCC(CNS(=O)(=O)c3cccs3)C2)c1C (stereo not drawn),0.752% (inactive)
6,Cc1ccc(OC(=O)c2c(C)nn(-c3ccccc3)c2C)cc1,23% (inactive)
7,CCCCC(CC)CNC(=O)C(=O)C1C(=O)Nc2ccccc21 (stereo not drawn),51.7% (active)
8,COc1ccc(-c2cn[nH]c2-c2ccc(OC)cc2)cc1,47.7% (inactive)
9,CCCn1nc(C(=O)NNC(=O)CCOc2ccccc2OCC)c2ccccc2c1=O,-4.04% (inactive)
10,C[C@@H]1C(c2ccc(F)cc2)=NN(c2ccc(Br)cc2)[C@H]1C(=O)N1CCOC1=O,61.2% (active)
11,CC1CCCCC12NC(=O)N(CC(=O)N1CCN(c3ccccc3)CC1)C2=O (stereo not drawn),17.7% (inactive)
12,N#Cc1ccc(N2Cc3ccccc3/C2=N/C(=O)Nc2ccc(Cl)cc2)cc1,28.7% (inactive)
13,CC(=O)C1=C(C)NC(=O)NC1c1ccc2c(c1)OCO2 (stereo not drawn),0.126% (inactive)
14,O=C(CCCNS(=O)(=O)c1cccc2nsnc12)NCCN1CCN(c2ccccc2F)CC1,1.63% (inactive)
15,CCCc1c(C(=O)Nc2ccc(F)cc2)cnn1-c1ccccc1,55.9% (active)
16,O=c1ccc2cc(S(=O)(=O)Nc3ccccc3F)ccc2o1,17.6% (inactive)
17,COc1ccc(Cn2c(=S)[nH]c3cc(C(=O)NCCCN4CCOCC4)ccc3c2=O)cc1,18% (inactive)
18,c1ccc(-c2nnc3n2NC(c2ccc4c(c2)OCO4)S3)cc1 (stereo not drawn),57.2% (active)
19,COc1cccc(C2=CC(=O)C[C@H](c3ccc(OC)c(OC)c3)C2)c1,29% (inactive)
20,CCS(=O)(=O)Nc1cccc(-c2cc(-c3ccccc3)c3cc(C)ccc3n2)c1,29.6% (inactive)
21,Cc1nnc(NC(=O)CSc2nc(C3CCCCC3)nc3ccccc23)s1,-0.646% (inactive)
